Drawing on PubChem BioAssay (Tox21), this text covers Potency and activity change, negative = inhibition for 39 compounds.

A number with no mark means an inactive call. A call without a number means that no potency is given here. The source made the active and inactive calls. Calls follow the shape of the full dose curve. Residues, ends and D or L forms follow the SMILES beside them.
Potency is read from the fitted curve at half-maximal effect.

Acetylcholinesterase (Homo sapiens), sequence (P22303 whole entry, looked up): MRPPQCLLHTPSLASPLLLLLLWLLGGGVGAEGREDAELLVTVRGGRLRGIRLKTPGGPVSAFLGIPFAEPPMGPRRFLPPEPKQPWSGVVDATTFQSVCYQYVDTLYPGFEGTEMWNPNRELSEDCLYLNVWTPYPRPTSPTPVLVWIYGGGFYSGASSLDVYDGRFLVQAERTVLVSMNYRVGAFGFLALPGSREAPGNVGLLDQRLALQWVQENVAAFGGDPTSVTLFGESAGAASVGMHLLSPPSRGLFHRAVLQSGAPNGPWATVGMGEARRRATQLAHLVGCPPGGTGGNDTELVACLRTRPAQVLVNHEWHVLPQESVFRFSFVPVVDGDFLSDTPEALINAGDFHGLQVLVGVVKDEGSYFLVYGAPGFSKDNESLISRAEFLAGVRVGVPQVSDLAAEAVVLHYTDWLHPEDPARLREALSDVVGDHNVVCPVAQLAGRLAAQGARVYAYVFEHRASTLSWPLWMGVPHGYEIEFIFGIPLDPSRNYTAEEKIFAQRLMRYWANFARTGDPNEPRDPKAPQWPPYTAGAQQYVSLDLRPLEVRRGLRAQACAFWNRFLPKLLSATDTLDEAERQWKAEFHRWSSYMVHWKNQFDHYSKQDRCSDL

This test deals with Acetylcholinesterase (Homo sapiens) (UniProt P22303). Put plainly: Acetylcholinesterase (AChE) small molecule antagonists: enzyme-based qHTS assay with human liver microsomes (AID 1347399). Also: nearly all actives have a fitted effect of over 60% in size. As to conditions: Potency: qHTS inhibition; outcome: qHTS inhibition; series mostly up to 115 µM. Summed up:
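Recombinant human AChE (50 mU/mL in the enzyme mix) and human liver microsomes (0.25 mg/mL final) were preincubated with compound and NADPH (0.25 mg/mL final) for 30 min at 37 C. Acetylthiocholine/DTNB was then added; thiocholine was read colorimetrically after 10 min at room temperature.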
A general note: qHTS replaces the single test concentration by a dilution series.
Regarding `CCOC(=O)COC(=O)c1cc(Oc2ccc(C(F)(F)F)cc2Cl)ccc1[N+](=O)[O-]`, the Potency result was “inactive”.

`CCCCCCC(=O)OCC`: the Potency entry is “inactive”.

In the case of `CC(=O)N[C@@H](CO)C(=O)N[C@@H](CC(=O)O)C(=O)N[C@@H](CCCCN)C(=O)N1CCC[C@H]1C(=O)O` (Ac-SDKP-OH), the Potency entry was “inactive”.

`Nc1ccc(F)cc1`: the Potency entry was “inactive”.

Consider `C=CC(=O)O`, for which the Potency result is “inactive”.

For the compound `CC1=CCCC(C)(C)C12CCC(C)O2` (centres undefined), the Potency entry is “inactive”.

As to `CCCCC`, the Potency result is “inactive”.

Take `CCCCCCC(C)Nc1ccc(Nc2ccccc2)cc1` (centres undefined): the Potency result was “inactive”.

For `CC/C=C\CCOC(C)=O`, the Potency result was “inactive”.

As for `CCCCCCCCCCCBr`, the Potency result is “inactive”.

In the case of `CC(COc1ccccc1)NN` (centres undefined), the Potency entry was “inactive”.

As to `Nc1cnn([C@@H]2O[C@H](CO)[C@@H](O)[C@H]2O)c(=O)n1`, the Potency entry was “inactive”.

Take `CN(CCCN1c2ccccc2CCc2ccccc21)CC(=O)c1ccc(Cl)cc1`: the Potency result is “inactive”.

As to `CC(C)=CCC[C@H](C)CCO`, the Potency result is “inactive”.

For the compound `COc1cc(Cl)ccc1Oc1ccc(Cl)cc1Cl`, the Potency entry was “inactive”.

Take `CC1=C2[C@H](/C=C(\C)C(=O)O)CC[C@@H](C)[C@H]2CC1`: the Potency entry was “inactive”.

Regarding `CCOCCOCCOC(C)=O`, the Potency entry is “inactive”.

Take `COc1ccc(Cl)cc1C`: the Potency entry is “inactive”.

With `CC(C)(c1ccc(Oc2ccc3c(c2)C(=O)OC3=O)cc1)c1ccc(Oc2ccc3c(c2)C(=O)OC3=O)cc1`, the Potency entry was “inactive”.

Consider `COCCCOCCCOC`, for which the Potency entry was “inactive”.

On to `O=C(N[C@@H](c1ccccc1)[C@@H]1CCCCN1)c1cccc(C(F)(F)F)c1Cl`, for which the Potency result is “inactive”.

Turning to `C=CCOc1nc(OCC=C)nc(OCC=C)n1`, the Potency result was “inactive”.

On to `Cc1cccc(C)c1NC(=O)CN(CC(=O)O)CC(=O)O`, for which the Potency entry was “inactive”.

Consider `O=S(=O)(O)c1ccc2cc(O)c(S(=O)(=O)O)cc2c1`, for which the Potency result is “inactive”.

As to `CCC(C)(C)C1CCC(=O)CC1`, the Potency entry is “inactive”.

For `COC(=O)CCCCCCCCC(=O)OC`, the Potency result is “inactive”.

Turning to `CC(C)(C)c1cc(C=O)cc(C(C)(C)C)c1O`, the Potency result was “inactive”.

Take `CCc1nccnc1C`: the Potency entry was “inactive”.

In the case of `O=C1C=CC(=O)N1c1cccc(N2C(=O)C=CC2=O)c1`, the Potency result is “inactive”.

As for `COC(=O)C1CC(=O)C(C(=O)OC)CC1=O` (centres undefined), the activity change, negative = inhibition was -0.962% [at 10.5 µM].

As to `[Ca+2]`, the Potency result is “inactive”.

Take `c1ccc(-c2nc3ccccc3[nH]2)cc1`: the Potency result was “inactive”.

For `OC(CN1CCC(Cc2ccc(F)cc2)CC1)c1ccc(Cl)cc1` (centres undefined), the Potency result was “inactive”.

Consider `O=C(O)/C=C/c1ccccc1`, for which the Potency result is “inactive”.

On to `OC[C@@H](O)[C@H](O)[C@@H](O)[C@@H](O)CO`, for which the Potency entry is “inactive”.

For `CC(C)(C)NCC(O)COc1ccc(NC(=O)NC2CCCCC2)cc1` (centres undefined), the Potency result is “inactive”.

Take `Clc1cc(Cl)c2c(c1)N=C1CCCCCN1C2`: the Potency was 3.89 µM (active).

With `CC12CCC(C(=O)C1=O)C2(C)C` (centres undefined), the Potency result was “inactive”.

With `NS(=O)(=O)c1cc(C(=O)NN2C[C@H]3[C@H]4CCC(C4)[C@H]3C2)ccc1Cl`, the Potency entry was “inactive”.
